From the supplement of paper PMC10681739

Each sequence was assayed against T1, ETS1 (UniProt P14921) (assay: ETS1 binding intensity (PBM fluorescence), ETS1 alone (arbitrary fluorescence units); higher = stronger binding). Conditions: ETS1 concentration 1 nM; RUNX1 concentration 0 nM.
T1 sequence: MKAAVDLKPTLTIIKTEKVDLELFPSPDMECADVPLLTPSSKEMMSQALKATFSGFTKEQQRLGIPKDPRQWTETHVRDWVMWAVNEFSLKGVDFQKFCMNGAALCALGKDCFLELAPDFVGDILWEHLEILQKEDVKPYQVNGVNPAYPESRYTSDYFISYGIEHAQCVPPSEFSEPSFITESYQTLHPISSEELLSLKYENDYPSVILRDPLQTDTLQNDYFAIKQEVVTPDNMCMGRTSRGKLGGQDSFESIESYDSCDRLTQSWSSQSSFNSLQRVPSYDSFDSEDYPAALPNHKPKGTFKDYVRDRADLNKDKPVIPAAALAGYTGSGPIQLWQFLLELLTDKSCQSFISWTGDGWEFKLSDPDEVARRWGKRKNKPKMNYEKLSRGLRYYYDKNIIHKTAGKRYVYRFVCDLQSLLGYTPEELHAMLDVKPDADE
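For RUNX1 binding intensity (PBM fluorescence), RUNX1 alone in this document: Full-length recombinant human RUNX1 bound to double-stranded 36-bp genomic probes on a high-density microarray, scored as Alexa488 fluorescence per spot via anti-RUNX1 antibody, median of four replicate spots.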

Row | Sequence | ETS1 binding intensity
1 | CCTCTGAGGCAGGAAGCTGCGGTGAAGTCTGAAGTT | 3300
2 | TGAGCCCTACTTCCGGTGGTGCTGTGGTCTGCCCCT | 10700
3 | ACGACGTCCCGGAAGTGCTGCGGCAATGTTGCTCTT | 5570
4 | GGGCAGGAAGGAAGAGGGCTCCTCCCCACAAGCTCT | 437
5 | ACATGGTCTCGCTTCCTGTTTACACCACAGAAAGCT | 2820
6 | GGGCTCCCAGAAGGATGTGGTTTCTGAGTACGTTGG | 582
7 | GAGAGGAGGATGTTGTCAGATACCCACAAATGAGAA | 566
8 | AATCCAACACTTCCTCCTCCACCGCAGAAAGGCAAC | 518
9 | AGCCAACAGGAAGCTGCAGAGACTAAACCACAGCAA | 1150
10 | CCCGCTACACAAGGCGGATGTGGTACCCTCACTTGT | 3810
11 | CCTCCCACCTTGGCAGGAAGCGGTTTATCAGATTAA | 4250
12 | TTAACCAGACATTTCCTGTGGTCTAAGGTGACCCCA | 859
13 | GCGGGGACCCGGATGTGTGTGGTGGCGGCGGCCGAA | 3040
14 | TATGTGTTTTAGGCAGGATGTGGGTTTTAGTCTTTC | 8060
15 | TGTTGTAGGGGAAGTGGTGTGTGGTATTCCTGGGGA | 797
16 | GCACTTCCGGAGCCGGGCGTCTACAGACCGCGGCCA | 868
17 | AGCTCAATTTCCTGGCGTGTAACATGGCCACAAGGG | 827
18 | CTTAGCGGAAGAGGCGTGACCCAGGCGTACCGCAGG | 497
19 | GAGTCGCTTCCGCTCCCGCCCCGCTCTGTGGCGTAG | 1180
20 | TTTTTAAGGTCAGGATGTGGGCACATCTAAGGGGCA | 1330

Row | Sequence | ETS1 binding intensity
21 | TATTCATGACATCCTGTCGGGCTTGTGGGCTGCGTA | 1020
22 | CTGGTTTCATTTCCGGGTGCGGCTTCTGTCATAAAG | 1900
23 | ACATTTCCTTTTGGTATTTAAAGTAACCACACAGAA | 495
24 | CCAGCTACACAGGATGCTGCGGTGGGCGGAATGCTC | 2160
25 | AGGGTGTGGAGGAAGTGGCTTACAACCACTTTGTCT | 1270
26 | AGCGCTTCCTGGCTCCGGCCCCGCCCCTGCGGTCGG | 484
27 | GCGGAGGCGGAAGTCGTGCTGCTGCTGACCACGGCT | 2560
28 | CCGGGCTGCGGAAGGCGGGAACTCTGCGGTTCGCGG | 484
29 | GAAATGAGAGAACGGAAACCACAAGTCAAGGGGCTT | 1460
30 | GCCCCCGGAAGCTGTCGCCCCGTGCGGTGTGTGCTG | 1600
31 | GAGGCCCAGGATGTGGCTGGAGGCCTGTGGTGGGAC | 630
32 | GACCAATGTAAACAAGGATGTGGGTTCTCCGGGCAC | 929
33 | AGAGCGAGGAGGACTTCCTGCGGCAGGTCGGCGTGA | 635
34 | GCCATGGCCACTTCCTGCTTGTAACCACAGCCCAGA | 4430
35 | AAGAGGAAGTCCCAAATTGCTTTTTAACCACCAACA | 522
36 | AACAAACCGGATGGGGTTGCCACCCGCAATCTTGTC | 2030
37 | CGGCATCTGACAGGATGTGGGCAGGGAGAGAGAGAC | 3780
38 | GCGGGGCGCAGGAAGCGGGGCGAAACCACTGTTGGC | 1040
39 | CATACAGGATGCTGGGGTATGTAAAACAAACCACGG | 708
40 | GTTTCATGTTAAGTAGGATGTGGTCAGTTAGCTTCG | 851

The sequences below were run against RUNX1 (UniProt Q01196) (assay: RUNX1 binding intensity (PBM fluorescence), RUNX1 alone (arbitrary fluorescence units); higher = stronger binding). Conditions: RUNX1 concentration 2 nM; ETS1 concentration 0 nM.
Sequence of RUNX1 (Q01196 whole entry): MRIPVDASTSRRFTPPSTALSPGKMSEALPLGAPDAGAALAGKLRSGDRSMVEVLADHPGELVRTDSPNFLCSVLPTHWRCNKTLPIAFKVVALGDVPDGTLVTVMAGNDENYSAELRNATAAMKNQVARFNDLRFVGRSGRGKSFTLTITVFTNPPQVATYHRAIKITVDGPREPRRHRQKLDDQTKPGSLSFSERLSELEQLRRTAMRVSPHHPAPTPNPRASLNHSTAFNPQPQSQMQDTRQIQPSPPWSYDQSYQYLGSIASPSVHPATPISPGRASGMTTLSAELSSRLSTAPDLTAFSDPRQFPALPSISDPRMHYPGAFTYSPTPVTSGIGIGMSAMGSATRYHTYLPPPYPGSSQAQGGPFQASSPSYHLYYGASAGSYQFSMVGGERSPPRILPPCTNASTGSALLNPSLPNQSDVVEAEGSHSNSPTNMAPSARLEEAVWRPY
Method: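 Cooperative gcPBM on 36-bp genomic probes with neighbouring ETS1 and RUNX1 sites. Recombinant human RUNX1 (2 nM) was incubated alone or with ETS1 (25 nM) and detected with anti-RUNX1 antibody plus Alexa488 secondary. Values are medians over 4 replicate spots; the RUNX1+ETS1 data were normalised to the RUNX1-only data. The probes sit in constant array flanks that are not printed.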

Row | Sequence | RUNX1 binding intensity
41 | CCTCTGAGGCAGGAAGCTGCGGTGAAGTCTGAAGTT | 871
42 | TGAGCCCTACTTCCGGTGGTGCTGTGGTCTGCCCCT | 786
43 | ACGACGTCCCGGAAGTGCTGCGGCAATGTTGCTCTT | 759
44 | GGGCAGGAAGGAAGAGGGCTCCTCCCCACAAGCTCT | 738
45 | ACATGGTCTCGCTTCCTGTTTACACCACAGAAAGCT | 1040
46 | GGGCTCCCAGAAGGATGTGGTTTCTGAGTACGTTGG | 906
47 | GAGAGGAGGATGTTGTCAGATACCCACAAATGAGAA | 812
48 | AATCCAACACTTCCTCCTCCACCGCAGAAAGGCAAC | 1490
49 | AGCCAACAGGAAGCTGCAGAGACTAAACCACAGCAA | 879
50 | CCCGCTACACAAGGCGGATGTGGTACCCTCACTTGT | 891
51 | CCTCCCACCTTGGCAGGAAGCGGTTTATCAGATTAA | 810
52 | TTAACCAGACATTTCCTGTGGTCTAAGGTGACCCCA | 1020
53 | GCGGGGACCCGGATGTGTGTGGTGGCGGCGGCCGAA | 700
54 | TATGTGTTTTAGGCAGGATGTGGGTTTTAGTCTTTC | 840
55 | TGTTGTAGGGGAAGTGGTGTGTGGTATTCCTGGGGA | 811
56 | GCACTTCCGGAGCCGGGCGTCTACAGACCGCGGCCA | 804
57 | AGCTCAATTTCCTGGCGTGTAACATGGCCACAAGGG | 830
58 | CTTAGCGGAAGAGGCGTGACCCAGGCGTACCGCAGG | 804
59 | GAGTCGCTTCCGCTCCCGCCCCGCTCTGTGGCGTAG | 748
60 | TTTTTAAGGTCAGGATGTGGGCACATCTAAGGGGCA | 816

Row | Sequence | RUNX1 binding intensity
61 | TATTCATGACATCCTGTCGGGCTTGTGGGCTGCGTA | 704
62 | CTGGTTTCATTTCCGGGTGCGGCTTCTGTCATAAAG | 924
63 | ACATTTCCTTTTGGTATTTAAAGTAACCACACAGAA | 1060
64 | CCAGCTACACAGGATGCTGCGGTGGGCGGAATGCTC | 801
65 | AGGGTGTGGAGGAAGTGGCTTACAACCACTTTGTCT | 764
66 | AGCGCTTCCTGGCTCCGGCCCCGCCCCTGCGGTCGG | 942
67 | GCGGAGGCGGAAGTCGTGCTGCTGCTGACCACGGCT | 741
68 | CCGGGCTGCGGAAGGCGGGAACTCTGCGGTTCGCGG | 861
69 | GAAATGAGAGAACGGAAACCACAAGTCAAGGGGCTT | 3620
70 | GCCCCCGGAAGCTGTCGCCCCGTGCGGTGTGTGCTG | 787
71 | GAGGCCCAGGATGTGGCTGGAGGCCTGTGGTGGGAC | 700
72 | GACCAATGTAAACAAGGATGTGGGTTCTCCGGGCAC | 706
73 | AGAGCGAGGAGGACTTCCTGCGGCAGGTCGGCGTGA | 652
74 | GCCATGGCCACTTCCTGCTTGTAACCACAGCCCAGA | 1210
75 | AAGAGGAAGTCCCAAATTGCTTTTTAACCACCAACA | 849
76 | AACAAACCGGATGGGGTTGCCACCCGCAATCTTGTC | 826
77 | CGGCATCTGACAGGATGTGGGCAGGGAGAGAGAGAC | 1270
78 | GCGGGGCGCAGGAAGCGGGGCGAAACCACTGTTGGC | 753
79 | CATACAGGATGCTGGGGTATGTAAAACAAACCACGG | 775
80 | GTTTCATGTTAAGTAGGATGTGGTCAGTTAGCTTCG | 1120
